Screen size: about 48,000 compounds; about 13,000 (27%) showed an effect of 50% or more. The list shows a part of the results.

The test system of this assay is Wolbachia pipientis. The experiment in a line: Anti-Wolbachia Cell-Based Screen. It is filed as functional. Further details: scale not given: in the data most compounds retested in dose-response had high values. The note with it: 5 µM.
On to `COc1ccc(Cl)cc1C(=O)N1CCCC(n2nc(C)nc2C)C1` (centres undefined), for which the “Percent Effect” value is listed as -10.83%. As for `CCc1cc(O)nc(C2CCCN2C(=O)c2cc(C)no2)n1` (centres undefined), the “Percent Effect” value was -6.64%. For the compound `O=S(=O)(c1ccc(F)cc1)N1CCCC1c1cc[nH]n1` (centres undefined), the “Percent Effect” value is given as 93.9%. Next, `CCN(CC(=O)NC(C)C)S(=O)(=O)N1CCCCC1C` (centres undefined): -3.982%; `CN(C)CC1COCCN1C(=O)c1ccccc1C(=O)c1ccccc1.O=CO` (centres undefined): -10.61%; `Br.Cc1ccccc1OC1CCN(CC(=O)Nc2cnn(C)c2C)CC1`: 127.8%. Take `COc1cc(C2C3=C(COC3=O)Nc3[nH]nc(C)c32)cc(Br)c1O` (centres undefined): the “Percent Effect” value is 6.444%. Next, `CCn1cc(CN(C)S(=O)(=O)c2cc(Cl)ccc2Cl)cn1`: 2.949%; `Cc1ccccc1-n1ccc2nc(N3CCCC3)ncc2c1=O`: -4.338%. Next, `O=C(NCc1ccccc1)N1CCc2ncnc(NC3CC3)c2CC1`: 108.7%; `CN(C)C(=O)CN1CCN(C(=O)c2cnn(-c3ccccc3Cl)c2)CC1`: 104.8%. Next, `CCCn1ncc(C(=O)N(C)Cc2n[nH]c3c2CCC3)c1C`: -0.7404%. Take `CCOC(=O)N1CCN(Cc2ccc(OCc3nccn3C)cc2)CC1`: the “Percent Effect” value worked out at 3.799%. Next, `CCN1CCC(NC(=O)CN2CCc3c(ncn3C3CC3)C2)CC1`: 104%; `c1ccc2oc(N3CCCC4(CCOC4)C3)nc2c1` (centres undefined): -10.39%. In the case of `CNS(=O)(=O)CCN1CC(c2ccccc2)(c2ccccc2)CCC1=O` it was 8.028%; in that of `CCn1nnc2c1C(COCCN(C)C)CN(Cc1ccco1)C2.O=C(O)C(F)(F)F.O=C(O)C(F)(F)F` (centres undefined), 92.71%. Next, `Cc1nc2cc(=O)[nH]n2c(C)c1CC(=O)Nc1cnn(C)c1`: -2.134%; `NC(=O)CN1CCC(NC(=O)N2CCCC2c2ccncc2)CC1` (centres undefined): -10.76%; `CSCC(=O)N1CCN(CC(O)C(C)(C)C)CC1` (centres undefined): -10.26%.

On to `CC(Cc1ccc2c(c1)OCO2)c1cn(CCc2c[nH]cn2)nn1` (centres undefined), for which the “Percent Effect” value was -4.802%. Consider `OCCN1CCN(Cc2coc(-c3ccccc3)n2)CC1`, for which the “Percent Effect” value is recorded as 106.5%. Consider `O=C(Cn1cccn1)N1CCC(c2nnc(C(F)(F)F)o2)CC1`, for which the “Percent Effect” value amounted to 121.4%.

For the compound `CCOc1ccc(CC(CNC(=O)c2ccco2)C(N)=O)cc1` (centres undefined), the “Percent Effect” value turned out to be -3.482%. Take `COc1cc(C(=O)NCCc2cccc(C)c2)on1`: the “Percent Effect” value is -13.11%. In the case of `CC(NC(N)=O)C(=O)NCc1cc(Br)ccc1F` (centres undefined), the “Percent Effect” value is given as 3.265%.

Regarding `Cc1nc(C)n(CC2CCCN2Cc2ccc(F)cc2C#N)n1` (centres undefined), the “Percent Effect” value stood at -2.788%.

As to `Cc1nc(C)n(CC2CCCN2Cc2cscn2)n1` (centres undefined), the “Percent Effect” value is recorded as -0.8371%.

In the case of `CN(C)c1cc2c(nn1)CCN(C(=O)C1Cc3ccccc3S1)C2` (centres undefined), the “Percent Effect” value is given as -0.2262%.

Values taken from ChEMBL document CHEMBL3988442, “University of Dundee, Small-Polar-MMV Screening Library” (2021).
